Experimental data: PubChem BioAssay AID651844 (Broad Institute, 2012)
Measured potencies and affinities stand elsewhere. Results filed as inconclusive are left out. Values without a mark were called inactive.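 How the source made its calls: active means every test run shows a luminescence drop with half-maximal concentration at most twice the top tested dose; inconclusive means test runs disagree, weak flat response, or unreliable curve fit; inactive means the rest.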

assay: NIH/3T3 fibroblast cytotoxicity, dose response, cytotoxicity control, cell-based, dry powder samples (AID 651844); details: NIH/3T3 viability, CellTiter-Glo ATP luminescence, 90 h; series mostly up to 16 µM; activity change, negative = cytotoxicity: at the top concentration

SMILES | activity change, negative = cytotoxicity [%]
CC(C)N1C[C@H](C)[C@@H](CN(C)Cc2cccc(Cl)c2)Oc2c(NC(=O)c3ccncc3)cccc2C1=O | -14.4
C[C@H]1CN([C@@H](C)CO)C(=O)c2cccc(NC(=O)c3ccncc3)c2O[C@@H]1CN(C)Cc1ccccc1 | -1.03
C[C@H]1CN([C@@H](C)CO)C(=O)c2cccc(NC(=O)c3ccncc3)c2O[C@@H]1CN(C)Cc1ccc2c(c1)OCO2 | -7.7
CC(C)N1C[C@@H](C)[C@H](CN(C)Cc2ccc(Oc3ccccc3)cc2)Oc2c(cccc2N(C)C(=O)c2ccncc2)C1=O | 25.7
CC(C)N1C[C@H](C)[C@@H](CN(C)Cc2ccccc2Cl)Oc2c(NC(=O)c3ccncc3)cccc2C1=O | -10.6
CNC[C@H]1Oc2c(NC(=O)c3ccccc3)cccc2C(=O)N(C(C)C)C[C@@H]1C | -2.74
C[C@@H]1CN([C@@H](C)CO)C(=O)c2cccc(NC(=O)c3ccncc3)c2O[C@H]1CN(C)Cc1ccc(C(=O)O)cc1 | 4.51
CC(C)N1C[C@H](C)[C@@H](CN(C)C(=O)OC(C)(C)C)Oc2c(NC(=O)c3ccccn3)cccc2C1=O | 13.7
C[C@@H]1CN([C@@H](C)CO)C(=O)c2cccc(NC(=O)c3ccncc3)c2O[C@H]1CN(C)Cc1cccc(Cl)c1 | -21.4
CC(C)N1C[C@H](C)[C@@H](CN(C)Cc2ccc(Oc3ccccc3)cc2)Oc2c(NC(=O)c3cccnc3)cccc2C1=O | 11.5
CC(C)N1C[C@H](C)[C@@H](CN(C)Cc2ccc(Oc3ccccc3)cc2)Oc2c(NC(=O)c3ccccn3)cccc2C1=O | 25.1
C[C@H]1CN([C@@H](C)CO)C(=O)c2cccc(NC(=O)c3ccncc3)c2O[C@@H]1CN(C)Cc1ccc(C(=O)Nc2ccccc2N)cc1 | -10.9
CC(C)N1C[C@H](C)[C@@H](CN(C)C(=O)OC(C)(C)C)Oc2c(NC(=O)c3cccnc3)cccc2C1=O | -9.16
CNC[C@@H]1Oc2c(NC(=O)c3ccncc3)cccc2C(=O)N(C(C)C)C[C@H]1C | -3.79
CC(C)N1C[C@H](C)[C@@H](CN(C)Cc2ccc(Cl)cc2)Oc2c(NC(=O)c3ccncc3)cccc2C1=O | -8.69
C[C@H]1CN([C@@H](C)CO)C(=O)c2cccc(NC(=O)c3ccncc3)c2O[C@@H]1CN(C)Cc1ccncc1 | -5.78
CC(C)N1C[C@H](C)[C@@H](CN(C)C(=O)OC(C)(C)C)Oc2c(C(=O)Nc3ccncc3)cccc2C1=O | -15
CC(C)N1C[C@H](C)[C@@H](CN(C)CC2CCOCC2)Oc2c(NC(=O)c3ccncc3)cccc2C1=O | -5.01
CC(C)N1C[C@H](C)[C@@H](CN(C)Cc2ccc(Oc3ccccc3)cc2)Oc2c(NC(=O)c3ccccc3)cccc2C1=O | 15.6
CC(C)N1C[C@H](C)[C@@H](CN(C)C(=O)OC(C)(C)C)Oc2c(C#N)cccc2C1=O | 9.56
C[C@@H]1CN([C@@H](C)CO)C(=O)c2cccc(NC(=O)c3ccncc3)c2O[C@@H]1CN(C)Cc1ccc(Oc2ccccc2)cc1 | 10.2
